Experiment [1] is described as follows: kinase inhibitors against Plasmodium liver-stage infection, cell-based, known kinase inhibitor set, luminescence, hepatoma host viability (AID 624392).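 Further: infected cells incubated roughly two days before readout.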 The note with it: Plasmodium liver stage in hepatoma cells, luciferase luminescence, concentration not given here; liver cell % of control: measured here: host liver cell viability; parasite % of control: stronger effect = lower value.

The nature of experiment [2]: modulators of glucocorticoid suppression of NF-kB, cell-based, luciferase, IL-1B stimulus, dexamethasone (AID 624486).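 On percent of negative control (+Dex): 100% = mean signal of vehicle control wells on the plate.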 The conditions noted are these: NF-kB luciferase reporter, IL-1B + dexamethasone, luminescence; percent of negative control (+Dex): actives lie on both sides, concentration not given here; z-score: measured here: IL-1B alone, no Dex. (In a reporter assay the amount or activity of a reporter protein is the signal.)

Experiment [3] can be described thus: kinase inhibitors altering Pseudomonas killing of worms, whole organism (AID 651566).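 Further: tested at 14 µM; sign flipped so higher z means a lower ratio.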 The note with it: C. elegans killed by P. aeruginosa, survival ratio.
Experiment [4] is described as follows: activators of macrophage pro-inflammatory response, cell-based, murine, luminescence (AID 652131). The note with it: murine macrophage pro-inflammatory reporter, stronger effect = higher value.
Experiment [5] has as its target Cellular tumor antigen p53 (Homo sapiens) (UniProt P04637). Briefly: kinase inhibitors altering GFP-p53 stability in HPV16-positive cells, imaging, known kinase inhibitor set, EGFP/DsRed ratio (AID 1053116).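 Further: cells exposed to compounds for 24 h at 37 °C before reading.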 The note with it: stronger effect = higher value; EGFP object count: measured here: GFP-p53 positive objects count.
Experiment [6] can be described thus: IRF3 reporter activation in THP-1 macrophages, cell-based, PMA-stimulated THP-1, luminescence (AID 1053176). The conditions noted are these: PMA-differentiated THP-1, IRF3 reporter luminescence; stronger effect = higher value.
Experiment [7] is described as follows: survival rescue of mitochondrial mutant cells in low glucose, primary screen, MELAS cybrids, Rieske KO mouse fibroblasts, CellTiter-Glo (AID 1508586;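 active means mean z-score across replicates of 1.96 or higher in either the MELAS or the Rieske mutant cell line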;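 further: z relative to plate mean and SD of compound and empty wells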). Background: Cellular ATP, detected with luciferase, serves as a proxy for viable cell number.
[8] abbreviates: MELAS cybrid survival, CellTiter-Glo 48 h, stronger effect = higher value.
Setting [9] is: Rieske KO mouse fibroblast survival, CellTiter-Glo 72 h.

Active and inactive are the calls of the source. Unless noted, how the calls were made is not given here.

The values that follow come from PubChem BioAssay.

Sequence of Cellular tumor antigen p53 (Homo sapiens) (P04637 whole entry, looked up): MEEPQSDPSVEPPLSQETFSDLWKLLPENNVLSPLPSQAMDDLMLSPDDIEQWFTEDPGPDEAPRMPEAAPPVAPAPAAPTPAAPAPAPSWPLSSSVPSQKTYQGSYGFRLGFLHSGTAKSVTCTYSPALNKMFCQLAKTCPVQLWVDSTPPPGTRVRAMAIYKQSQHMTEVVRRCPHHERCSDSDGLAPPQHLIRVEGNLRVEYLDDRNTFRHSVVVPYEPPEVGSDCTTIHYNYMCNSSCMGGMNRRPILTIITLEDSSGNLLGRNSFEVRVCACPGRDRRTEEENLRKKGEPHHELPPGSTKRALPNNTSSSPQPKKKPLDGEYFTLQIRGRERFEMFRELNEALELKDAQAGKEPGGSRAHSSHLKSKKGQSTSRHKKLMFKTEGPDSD

In turn, `c1cnn2ncc(-c3ccnc(Nc4ccc5c(c4)OCCO5)n3)c2c1` registered a liver cell % of control in experiment [1] of 141%. For the same molecule, the parasite % of control in experiment [1] was 14% (inactive). The percent of negative control (+Dex) in experiment [2] is 5% (active). Besides, the z-score in experiment [2] was -9.09; in experiment [3], 0.965 (inactive); in experiment [4], -1.27 (inactive); in experiment [7] (setting [8]), 0.529 (inactive); in experiment [7] (setting [9]) it was 0.76. Moreover, in experiment [5], the EGFP object count is 2.5. In experiment [5], the EGFP/DsRed ratio is 0.105 (inactive). For the same molecule, in experiment [6], the fraction signal is -0.0005 (inactive).

Consider `CCn1c(-c2nonc2N)nc2c(C#CC(C)(C)O)nc(OCCNC)cc21`, for which the liver cell % of control in experiment [1] was found to be 78.2%. The parasite % of control in experiment [1] is 239% (inactive). For the same molecule, in experiment [2], the percent of negative control (+Dex) was 83.5% (inactive). Besides, the z-score in experiment [2] was -0.295; in experiment [3] it was 1.3 (inactive); in experiment [4] it was -0.135 (inactive); in experiment [7] (setting [8]) it was -0.95 (inactive); in experiment [7] (setting [9]), -0.363. For the same molecule, the EGFP object count in experiment [5] was 10.5. For the same molecule, the EGFP/DsRed ratio in experiment [5] is 0.224 (inactive). In addition, the fraction signal in experiment [6] is -0.006 (inactive).

The molecule `COc1cc(/C=N/Nc2ncnc3c2cnn3Cc2ccccc2)ccc1O` registered a liver cell % of control in experiment [1] of 94.9%. Moreover, the parasite % of control in experiment [1] was 99.3% (inactive). The percent of negative control (+Dex) in experiment [2] is 85% (inactive). The z-score was -0.18 in experiment [2]; -0.52 (inactive) in experiment [3]; 1.23 (inactive) in experiment [4]; 1.43 (inactive) in experiment [7] (setting [8]); 0.207 in experiment [7] (setting [9]). For the same molecule, in experiment [5], the EGFP object count turned out to be 100. In experiment [5], the EGFP/DsRed ratio is 1.43 (active). In addition, in experiment [6], the fraction signal was 0.0995 (inactive).

As for `O=C1Nc2ccc(I)cc2/C1=C\c1cc(Br)c(O)c(Br)c1`, the liver cell % of control in experiment [1] was 86.2%. For the same molecule, the parasite % of control in experiment [1] is 77.5% (inactive). In addition, the percent of negative control (+Dex) in experiment [2] was 92% (inactive). Moreover, the z-score was -0.355 in experiment [2]; 1.3 (inactive) in experiment [3]; 0.587 (inactive) in experiment [4]; 0.405 (inactive) in experiment [7] (setting [8]); -0.253 in experiment [7] (setting [9]). Moreover, the EGFP object count in experiment [5] is 1. Also, the EGFP/DsRed ratio in experiment [5] is 0.0402 (inactive). The fraction signal in experiment [6] was -0.0105 (inactive).

In experiment [1], `Fc1cccc(COc2ccc(Nc3ncncc3C#Cc3ccccc3)cc2Cl)c1` gave a liver cell % of control of 87.3%. Further, the parasite % of control in experiment [1] is 98% (inactive). Moreover, the percent of negative control (+Dex) in experiment [2] is 85.5% (inactive). In addition, the z-score in experiment [2] was -0.815; in experiment [3] it was 1.36 (inactive); in experiment [4] it was -0.904 (inactive); in experiment [7] (setting [8]) it was -0.0898 (inactive); in experiment [7] (setting [9]), -0.226. Moreover, in experiment [5], the EGFP object count came out at 4. Besides, in experiment [5], the EGFP/DsRed ratio is 0.0412 (inactive). For the same molecule, the fraction signal in experiment [6] was -0.002 (inactive).

Molecule `CS(=O)(=O)CCNCc1cc(-c2cc3c(Nc4ccc(OCc5cccc(F)c5)c(Cl)c4)ncnc3s2)cs1` gave a liver cell % of control in experiment [1] of 91.2%. In experiment [1], the parasite % of control is 132% (inactive). For the same molecule, in experiment [2], the percent of negative control (+Dex) is 79.5% (inactive). The z-score in experiment [2] is -0.645; in experiment [3] it was 0.375 (inactive); in experiment [4], 0.207 (inactive); in experiment [7] (setting [8]), -0.394 (inactive); in experiment [7] (setting [9]) it was -0.666. Moreover, the EGFP object count in experiment [5] is 4.5. Further, the EGFP/DsRed ratio in experiment [5] was 0.11 (inactive). Moreover, the fraction signal in experiment [6] is -0.0035 (inactive).

`FC(F)(F)c1cccc(-c2nn3ncccc3c2-c2ccnc(Nc3ccc4c(c3)OCCO4)n2)c1` showed a liver cell % of control in experiment [1] of 147%. Besides, in experiment [1], the parasite % of control is 22.4% (inactive). Further, the percent of negative control (+Dex) in experiment [2] was 90.5% (inactive). In addition, the z-score in experiment [2] is 0.13; in experiment [3], -0.325 (inactive); in experiment [4], -0.458 (inactive); in experiment [7] (setting [8]), -0.0141 (inactive); in experiment [7] (setting [9]) it was -0.445. In addition, the EGFP object count in experiment [5] is 5.5. Also, in experiment [5], the EGFP/DsRed ratio is 0.171 (inactive). Also, the fraction signal in experiment [6] was 0.007 (inactive).

Regarding `CC(=Nc1ccc(S(N)(=O)=O)cc1)c1c(O)[nH]c2ccccc12`, in experiment [1], the liver cell % of control came out at 121%. The parasite % of control in experiment [1] is 234% (inactive). In addition, the percent of negative control (+Dex) in experiment [2] was 176% (active). Further, the z-score in experiment [2] is 5.95; in experiment [3] it was -0.905 (inactive); in experiment [4] it was 6.44 (active); in experiment [7] (setting [8]), -0.469 (inactive); in experiment [7] (setting [9]), -0.351. Besides, the EGFP object count in experiment [5] amounted to 0.5. The EGFP/DsRed ratio in experiment [5] was 0.00933 (inactive). Besides, in experiment [6], the fraction signal is 0.0025 (inactive).

In experiment [1], `c1cnn2ncc(-c3ccnc(NCCCN4CCOCC4)n3)c2c1` yielded a liver cell % of control of 91.2%. Also, the parasite % of control in experiment [1] was 426% (inactive). For the same molecule, in experiment [2], the percent of negative control (+Dex) is 57% (inactive). The z-score is -4.11 in experiment [2]; 0.63 (inactive) in experiment [3]; -1.59 (inactive) in experiment [4]; -0.792 (inactive) in experiment [7] (setting [8]); -0.375 in experiment [7] (setting [9]). Moreover, the EGFP object count in experiment [5] was 1.5. For the same molecule, the EGFP/DsRed ratio in experiment [5] is 0.248 (inactive). For the same molecule, the fraction signal in experiment [6] is -0.004 (inactive).

In experiment [1], `NS(=O)(=O)c1ccc(-c2cc3ccncc3cc2OCc2ccccc2)cc1` had a liver cell % of control of 218%. In addition, in experiment [1], the parasite % of control was 144% (inactive). Moreover, in experiment [2], the percent of negative control (+Dex) was 81% (inactive). Moreover, the z-score in experiment [2] was -1.8; in experiment [3], -0.345 (inactive); in experiment [4] it was 6.56 (active); in experiment [7] (setting [8]), -0.151 (inactive); in experiment [7] (setting [9]) it was -0.251. Also, the EGFP object count in experiment [5] was determined as 4.5. The EGFP/DsRed ratio in experiment [5] is 0.0743 (inactive). Besides, the fraction signal in experiment [6] is -0.005 (inactive).

In turn, `Cn1c(-c2nonc2N)nc2cnccc21` came in with a liver cell % of control in experiment [1] of 87.4%. Further, in experiment [1], the parasite % of control is 106% (inactive). The percent of negative control (+Dex) in experiment [2] was 70.5% (inactive). Further, the z-score was -2.13 in experiment [2]; -0.36 (inactive) in experiment [3]; -0.113 (inactive) in experiment [4]; -0.058 (inactive) in experiment [7] (setting [8]); -0.308 in experiment [7] (setting [9]). The EGFP object count in experiment [5] came to 4.5. Also, the EGFP/DsRed ratio in experiment [5] is 0.0787 (inactive). In experiment [6], the fraction signal was -0.0065 (inactive).

In experiment [1], `CN(c1ccc(NC(=O)Nc2ccc(OC(F)(F)F)cc2)cc1)c1ccnc(Nc2cccc(S(N)(=O)=O)c2)n1` showed a liver cell % of control of 58.3%. In experiment [1], the parasite % of control is 13.1% (inactive). Moreover, the percent of negative control (+Dex) in experiment [2] was 81.5% (inactive). Further, the z-score in experiment [2] was -0.645; in experiment [3], 1.04 (inactive); in experiment [4], -1.34 (inactive); in experiment [7] (setting [8]), -1.15 (inactive); in experiment [7] (setting [9]), 0.249. The EGFP object count in experiment [5] worked out at 7.5. The EGFP/DsRed ratio in experiment [5] is 0.0983 (inactive). The fraction signal in experiment [6] was -0.001 (inactive).

Regarding `Cc1ccc(Nc2ccnc(Nc3cccc(C(N)=O)c3)n2)cc1O`, the liver cell % of control in experiment [1] turned out to be 103%. Further, the parasite % of control in experiment [1] is 259% (inactive). For the same molecule, the percent of negative control (+Dex) in experiment [2] was 106% (inactive). The z-score in experiment [2] is 1.52; in experiment [3], -0.32 (inactive); in experiment [4], -1.32 (inactive); in experiment [7] (setting [8]), -0.195 (inactive); in experiment [7] (setting [9]) it was 0.472. For the same molecule, the EGFP object count in experiment [5] worked out at 3. In experiment [5], the EGFP/DsRed ratio was 0.0254 (inactive). The fraction signal in experiment [6] is -0.008 (inactive).

In experiment [1], `CCc1ccc(Oc2nccc(-c3c(-c4ccc(F)cc4)ncn3C3CCNCC3)n2)cc1` showed a liver cell % of control of 78.5%. The parasite % of control in experiment [1] is 140% (inactive). In addition, in experiment [2], the percent of negative control (+Dex) was 104% (inactive). In addition, the z-score was 0.41 in experiment [2]; 0.125 (inactive) in experiment [3]; -0.495 (inactive) in experiment [4]; -0.158 (inactive) in experiment [7] (setting [8]); -0.111 in experiment [7] (setting [9]). In experiment [5], the EGFP object count turned out to be 4.5. In experiment [5], the EGFP/DsRed ratio is 0.0563 (inactive). Further, in experiment [6], the fraction signal was -0.0095 (inactive).

On to `COC(=O)c1sc(-n2cnc3cc(OC)c(OC)cc32)cc1OCc1ccccc1C(F)(F)F`, for which the liver cell % of control in experiment [1] came out at 103%. The parasite % of control in experiment [1] was 126% (inactive). Also, the percent of negative control (+Dex) in experiment [2] was 86% (inactive). Moreover, the z-score was 0.12 in experiment [2]; 0.885 (inactive) in experiment [3]; 0.445 (inactive) in experiment [4]; -0.644 (inactive) in experiment [7] (setting [8]); 0.293 in experiment [7] (setting [9]). Further, the EGFP object count in experiment [5] worked out at 4.5. Further, the EGFP/DsRed ratio in experiment [5] was 0.108 (inactive). Further, the fraction signal in experiment [6] is -0.003 (inactive).
